Hit rate of the full screen: of about 5,500 compounds, about 2,000 (36%) were called active. Not shown: some 18% with an inconclusive outcome. Cut-off read from the data, not from the text of the source: active = normalized growth mostly below about 0.91 (no sharp cut-off); inconclusive = no clear call, values can overlap the other calls; inactive = mostly above about 0.92. The list shows a part of the results.
Assay: chemical genetic growth profiling, strain panel (AID 1159580);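 note: tested at 20 µM; growth read once vehicle control cultures reached saturation at 30 °C; 1 = growth at the plate median or of vehicle wells; lower values mean less growth of the strain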
Conditions: growth OD

Measured: normalized growth

O=c1cccc2n1C[C@H]1CNCC2C1
inactive: S. cerevisiae deletion strains, locus YJR043C, strain POL32, stronger effect = lower value 1.01 | S. cerevisiae deletion strains, locus YJR066W, strain TOR1, stronger effect = lower value 0.988 | S. cerevisiae deletion strains, locus YKL009W, strain mrt4, stronger effect = lower value 1.02 | S. cerevisiae deletion strains, locus YKL068W, stronger effect = lower value 0.98 | S. cerevisiae deletion strains, locus YKL085W, strain MDH1 (second series), stronger effect = lower value 1 | S. cerevisiae deletion strains, locus YKL085W, strain MDH1, stronger effect = lower value 1 | S. cerevisiae deletion strains, locus YKL160W, strain elf1, stronger effect = lower value 0.984 | S. cerevisiae deletion strains, locus YKR001C, strain vps1, stronger effect = lower value 0.964 | S. cerevisiae deletion strains, locus YKR026C, strain gcn3, stronger effect = lower value 0.994 | S. cerevisiae deletion strains, locus YKR091W, strain srl3, stronger effect = lower value 1.01 | S. cerevisiae deletion strains, locus YLL001W, strain dnm1, stronger effect = lower value 0.95 | S. cerevisiae deletion strains, locus YLL026W, stronger effect = lower value 1.01 | S. cerevisiae deletion strains, locus YLL041C, strain sdh2, stronger effect = lower value 0.998 | S. cerevisiae deletion strains, locus YLR027C, strain aat2, stronger effect = lower value 1 | S. cerevisiae deletion strains, locus YLR039C, strain RIC1, stronger effect = lower value 1.01 | S. cerevisiae deletion strains, locus YLR058C, strain SHM2, stronger effect = lower value 1.01 | S. cerevisiae deletion strains, locus YLR102C, strain apc9, stronger effect = lower value 0.985 | S. cerevisiae deletion strains, locus YLR113W, strain HOG1, stronger effect = lower value 0.979 | S. cerevisiae deletion strains, locus YLR221C, strain rsa3, stronger effect = lower value 0.971 | S. cerevisiae deletion strains, locus YLR258W, strain gsy2, stronger effect = lower value 0.982 | S. cerevisiae deletion strains, locus YLR262C, strain YPT6 (second series), stronger effect = lower value 0.998 | S. cerevisiae deletion strains, locus YLR262C, strain YPT6, stronger effect = lower value 1.01 | S. cerevisiae deletion strains, locus YLR268W, strain sec22, stronger effect = lower value 0.971 | S. cerevisiae deletion strains, locus YLR320W, strain mms22, stronger effect = lower value 0.974 | S. cerevisiae deletion strains, locus YLR330W, strain CHS5, stronger effect = lower value 0.989 | S. cerevisiae deletion strains, locus YLR342W, strain FKS1 (second series), stronger effect = lower value 1.04 | S. cerevisiae deletion strains, locus YLR342W, strain FKS1, stronger effect = lower value 1.01 | S. cerevisiae deletion strains, locus YLR357W, strain rsc2, stronger effect = lower value 1.09 | S. cerevisiae deletion strains, locus YLR370C, strain arc18, stronger effect = lower value 0.99 | S. cerevisiae deletion strains, locus YLR371W, strain rom2, stronger effect = lower value 0.976 | S. cerevisiae deletion strains, locus YLR384C, strain iki3, stronger effect = lower value 1 | S. cerevisiae deletion strains, locus YLR418C, strain cdc73, stronger effect = lower value 1.03 | S. cerevisiae deletion strains, locus YML016C, strain PPZ1, stronger effect = lower value 1.01 | S. cerevisiae deletion strains, locus YML032C, strain rad52, stronger effect = lower value 1.01 | S. cerevisiae deletion strains, locus YML120C, strain ndi1, stronger effect = lower value 0.993 | S. cerevisiae deletion strains, locus YML124C, strain tub3, stronger effect = lower value 0.995 | S. cerevisiae deletion strains, locus YMR058W, strain fet3, stronger effect = lower value 1.01 | S. cerevisiae deletion strains, locus YMR078C, strain ctf18, stronger effect = lower value 0.984 | S. cerevisiae deletion strains, locus YMR125W, strain sto1, stronger effect = lower value 0.992 | S. cerevisiae deletion strains, locus YMR129W, stronger effect = lower value 1 | S. cerevisiae deletion strains, locus YMR205C, strain PFK2, stronger effect = lower value 0.994 | S. cerevisiae deletion strains, locus YMR223W, strain ubp8, stronger effect = lower value 1.01 | S. cerevisiae deletion strains, locus YMR231W, strain pep5, stronger effect = lower value 1.01 | S. cerevisiae deletion strains, locus YMR263W, strain SAP30, stronger effect = lower value 1 | S. cerevisiae deletion strains, locus YMR307W, strain GAS1, stronger effect = lower value 1.07 | S. cerevisiae deletion strains, locus YNL067W, strain RPL9B, stronger effect = lower value 1.01 | S. cerevisiae deletion strains, locus YNL071W, strain lat1, stronger effect = lower value 1.01 | S. cerevisiae deletion strains, locus YNL153C, strain GIM3, stronger effect = lower value 1.03 | S. cerevisiae deletion strains, locus YNL183C, strain NPR1, stronger effect = lower value 0.987 | S. cerevisiae deletion strains, locus YNL209W, strain ssb2, stronger effect = lower value 1.01 | S. cerevisiae deletion strains, locus YNL233W, strain BNI4, stronger effect = lower value 1.03 | S. cerevisiae deletion strains, locus YNL248C, strain rpa49, stronger effect = lower value 1.09 | S. cerevisiae deletion strains, locus YNL250W, strain rad50, stronger effect = lower value 0.929 | S. cerevisiae deletion strains, locus YNL271C, strain bni1, stronger effect = lower value 0.988 | S. cerevisiae deletion strains, locus YNL298W, strain CLA4, stronger effect = lower value 1.01 | S. cerevisiae deletion strains, locus YNL307C, strain MCK1, stronger effect = lower value 0.983 | S. cerevisiae deletion strains, locus YNL322C, strain KRE1 (second series), stronger effect = lower value 1 | S. cerevisiae deletion strains, locus YNR049C, strain mso1, stronger effect = lower value 1 | S. cerevisiae deletion strains, locus YNR052C, strain pop2, stronger effect = lower value 1.01 | S. cerevisiae deletion strains, locus YOL006C, strain TOP1, stronger effect = lower value 1.02 | S. cerevisiae deletion strains, locus YOL012C, strain htz1 1.03 | S. cerevisiae deletion strains, locus YOL147C, strain pex11, stronger effect = lower value 0.998 | S. cerevisiae deletion strains, locus YOR001W, strain rrp6, stronger effect = lower value 0.987 | S. cerevisiae deletion strains, locus YOR061W, strain CKA2, stronger effect = lower value 1.01 | S. cerevisiae deletion strains, locus YOR069W, strain VPS5, stronger effect = lower value 0.999 | S. cerevisiae deletion strains, locus YOR070C, strain gyp1, stronger effect = lower value 0.998 | S. cerevisiae deletion strains, locus YOR080W, strain dia2, stronger effect = lower value 1 | S. cerevisiae deletion strains, locus YOR083W, strain WHI5, stronger effect = lower value 0.991 | S. cerevisiae deletion strains, locus YOR106W, strain vam3, stronger effect = lower value 1.01 | S. cerevisiae deletion strains, locus YOR136W, strain idh2, stronger effect = lower value 0.994 | S. cerevisiae deletion strains, locus YOR144C, strain elg1, stronger effect = lower value 1 | S. cerevisiae deletion strains, locus YOR184W, strain ser1, stronger effect = lower value 0.996 | S. cerevisiae deletion strains, locus YOR231W, strain MKK1, stronger effect = lower value 1.02 | S. cerevisiae deletion strains, locus YOR265W, strain rbl2, stronger effect = lower value 1.01 | S. cerevisiae deletion strains, locus YOR270C, strain vph1, stronger effect = lower value 1.05 | S. cerevisiae deletion strains, locus YOR290C, strain snf2, stronger effect = lower value 0.958 | S. cerevisiae deletion strains, locus YOR316C, strain cot1, stronger effect = lower value 0.994 | S. cerevisiae deletion strains, locus YPL051W, strain arl3, stronger effect = lower value 1 | S. cerevisiae deletion strains, locus YPL078C, strain atp4, stronger effect = lower value 0.997 | S. cerevisiae deletion strains, locus YPL106C, strain sse1, stronger effect = lower value 0.957 | S. cerevisiae deletion strains, locus YPL240C, strain hsp82, stronger effect = lower value 0.993 | S. cerevisiae deletion strains, locus YPL241C, strain CIN2, stronger effect = lower value 1 | S. cerevisiae deletion strains, locus YPL256C, strain CLN2, stronger effect = lower value 1.07 | S. cerevisiae deletion strains, locus YPR119W, strain clb2, stronger effect = lower value 0.981 | S. cerevisiae deletion strains, locus YPR141C, strain kar3, stronger effect = lower value 0.982 | S. cerevisiae deletion strains, locus YPR163C, strain tif3, stronger effect = lower value 0.993 | S. cerevisiae deletion strains, locus YPR167C, strain met16, stronger effect = lower value 0.98 | S. cerevisiae deletion strains, strain wtn01, stronger effect = lower value 0.958 | S. cerevisiae strains, strain wild type, stronger effect = lower value 1.01

Source: PubChem BioAssay AID1159580 (chemical genetic matrix, 2015)
